# Results reported in PubChem BioAssay (NCATS).
# Values without a mark were called inactive. Results filed as inconclusive are left out. A call without a number means that no potency is given here. Some compounds were tested as several samples or in several runs, with calls that do not always agree. Calls of active or inactive are those of the source. Unless noted, the call rests on the fitted dose curve; in most records, active means well fitted curve in the direction sought with a large enough effect; inconclusive means small, poorly fitted or top-dose-only effect, or another doubt; inactive means no such curve, though single readings can be large; an effect the other way counts as inactive or inconclusive.
# How the values were obtained:
# [1] = Cellular Toxicity (caspase-3) H-4-II-E (AID 663);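 further: cells exposed to compound for 16 hr before readout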
# How it was run: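 Rat hepatoma H-4-II-E cells (1500/well) plated 5 hr, then exposed to compound titrations for 16 hr at 37 °C. Caspase-Glo 3/7 luminescence read after 20 min at RT; data normalized to DMSO and 100 uM tamoxifen, AC50 from Hill fits.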
# [2] = Cellular Toxicity (caspase-3) Hek293 (AID 664);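 further: cells exposed to compound for 16 h at 37 °C before readout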
# How it was run: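 HEK293 cells were exposed to compounds in complete medium for 16 hr at 37 °C, then caspase-3/7 activity was read by Caspase-Glo 3/7 luminescence after 20 min at room temperature. Data normalized to DMSO and 100 uM tamoxifen; AC50 from Hill fits.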
# [3] = Cellular Toxicity (caspase-3) N2a (AID 665);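 further: compound exposure lasted 16 h at 37 °C before readout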
# How it was run: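 Mouse N2a neuroblastoma cells (1500/well) were treated with compounds for 16 h at 37 °C, then caspase-3/7 activity was read by Caspase-Glo luminescence after 1 h at room temperature. Data were normalized to DMSO and 10 uM staurosporine; AC50 from Hill fits.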
# [4] = Cellular Toxicity (caspase-3) NIH 3T3 (AID 666)
# How it was run: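 Mouse NIH 3T3 fibroblasts (1000 cells/well) were treated with compound for 16 hr at 37°C in complete medium; caspase-3/7 activity was read by Caspase-Glo luminescence. Normalized to DMSO and 100 uM tamoxifen; AC50 from Hill fits.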
# [5] = Cellular Toxicity (caspase-3) Renal Proximal Tubule (AID 667);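 further: cells exposed to compound for 16 hours at 37 °C before detection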
# How it was run: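 Caspase-Glo 3/7 read-out, rat primary kidney proximal tubule cells. Compound exposure 16 h, 37 °C; detection after 1 h at RT. Activity scaled to DMSO and 10 uM staurosporine.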
# [6] = biological target: Cytochrome P450 3A4 (Homo sapiens) (UniProt P08684); assay: qHTS Assay for Inhibitors and Substrates of Cytochrome P450 3A4 (AID 884); further: nearly all actives have a fitted effect of over 50% in size; further: potency means the concentration at half of the fitted maximal effect; on activity change, negative = inhibition: series mostly up to about 57 µM
# How it was run: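 20 nM human CYP3A4 with 25 uM Luciferin-PPXE (at KM) in 200 mM KPO4, preincubated 10 min with compound; NADPH regeneration started a 60 min RT reaction. Luciferin detected by luminescence, normalized to 57 uM ketoconazole as full inhibition.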
# [7] = Cell Viability - LYMP2-001 (AID 921);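 further: series mostly up to about 92 µM; cells exposed to compound for 24 h at 37 °C; nearly all actives have a fitted effect of over 70% in size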
# How it was run: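 A lymphoblastoid cell line of human origin was treated with library compounds across a concentration series for 24 hours, and viable cell number was estimated from ATP-driven luciferase light output. Hill modeling gave AC50.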
# [8] = Confirmation and Secondary Assay for Modulators of Hemoglobin Beta Chain Splicing at IVS2 654 locus (AID 910);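 further: HeLa cells stably carrying EGFP split by mutant beta-globin IVS2-654 intron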
# How it was run: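 HeLa cells stably expressing EGFP interrupted by β-globin IVS2-654 intron, seeded overnight in Opti-MEM/2% FCS, then treated 2 days at 37 °C. Restored splicing read as total peak GFP intensity per well by laser scanning cytometry (488 nm excitation, 500–520 nm emission); 500 nM antisense PNA as control.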
# [9] = biological target: Cytochrome P450 2D6 (Homo sapiens) (UniProt P10635); assay: qHTS Assay for Inhibitors and Substrates of Cytochrome P450 2D6 (AID 891); further: nearly all actives have a fitted effect of over 60% in size; further: potency means the concentration at half of the fitted maximal effect;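 on activity change, negative = inhibition: luciferin methyl ether substrate demethylated by CYP2D6 with NADPH regeneration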
# How it was run: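 Human CYP2D6 (5 nM) with 30 uM Luciferin-ME EGE (at Km) in 100 mM KPO4, compound preincubated 10 min, then NADPH regeneration system for 60 min at room temperature. Luciferin read by luminescence; normalized to 1.43 uM quinidine.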
# [10] = Confirmation and Secondary Assay for Modulators of Hemoglobin Beta Chain Splicing at IVS2 705 locus (AID 930);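 further: HeLa cells stably expressing the EGFP-705 splicing reporter; GFP fluorescence per well restored by corrected splicing of the IVS2-705 intron in EGFP; series mostly up to about 46 µM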
# How it was run: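 First, HeLa EGFP-705 cells are seeded at 500/well in Optimem with 2% FCS and left overnight. Next, compound or DMSO is added for 2 days. Finally wells are laser-scanned and total peak GFP intensity scored.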
# [11] = biological target: Cytochrome P450 2C9 (Homo sapiens) (UniProt P11712); assay: qHTS Assay for Inhibitors and Substrates of Cytochrome P450 2C9 (AID 883); further: nearly all actives have a fitted effect of over 60% in size; further: potency means the concentration at half of the fitted maximal effect
# How it was run: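 10nM CYP2C9 + 100uM Luciferin-H (=KM), 25mM KPO4; cpd 10 min 37C; NADPH regen, 60 min 37C; stop/detect with P450 Glo-Buffer 20 min; luminescence. Norm. to 57uM sulphaphenazole as full inhibition.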
# [12] = biological target: Cytochrome P450 2C19 (Homo sapiens) (UniProt P33261); assay: qHTS Assay for Inhibitors and Substrates of Cytochrome P450 2C19 (AID 899); further: nearly all actives have a fitted effect of over 60% in size
# How it was run: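 Luminescent read-out of luciferin formed from Luciferin-H EGE (10uM, equal to KM). Enzyme 5nM in 50mM KPO4; compound added, 10 min at 37C, then NADPH regenerating system for 60 min at 37C. Full inhibition defined by 57uM ketoconazole.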
# [13] = biological target: Guanine nucleotide-binding protein G(i) subunit alpha-1 (Homo sapiens) (UniProt P63096); assay: qHTS Assay for Inhibitors of RGS12 GoLoco Motif Activity (Green Fluorophore) (AID 879);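 further: negative values mean loss of peptide binding seen as reduced polarization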
# How it was run: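 Fluorescence polarization assay: 50 nM Gαi1 with 10 nM FITC-labeled RGS12 GoLoco peptide in 10 mM Tris pH 7.5, 150 mM NaCl, 0.1 mM GDP, 0.05% NP40, 10 min at room temperature with compound.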
# [14] = qHTS Assay for Identification of Small Molecule Antagonists for Thrombopoietin (TPO) Signaling Pathway (AID 918); conditions: TPO-dependent cell signaling reporter, antagonist mode; further: potency means the concentration at half of the fitted maximal effect; nearly all actives have a fitted effect of over 60% in size
# How it was run: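 Murine Ba/F3 cells stably expressing human TPO receptor and a Glycoprotein IIb promoter–luciferase reporter were IL-3-starved overnight, treated with compounds plus TPO (26 pM final, its EC50) for 24 hrs at 37 C, then read by luminescence.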
# [15] = biological target: Pyruvate kinase (Leishmania mexicana) (UniProt Q27686); assay: qHTS Validation Assay for Inhibitors of Leishmania Mexicana Pyruvate Kinase (AID 945)
# How it was run: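 qHTS eight-point titrations against 0.2 nM LmPYK (E451W) in imidazole buffer pH 7.2 with 0.5 mM PEP, 0.1 mM ADP; 1 h, room temperature. Readout: PKLight luminescence, normalized to neutral DMSO wells.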
# [16] = qHTS Assay for Identification of Small Molecule Agonists for Thrombopoietin (TPO) Signaling Pathway (AID 917)
# How it was run: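 IL-3-dependent murine pro-B Ba/F3 cells, stably transfected with human TPO receptor and GpIIb-promoter luciferase, are incubated 24 hrs at 37 C with test compound and 26 pM TPO; luciferase signal is read after 10 min at room temperature.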
# [17] = biological target: Muscarinic acetylcholine receptor M1 (Rattus norvegicus) (UniProt P08482); assay: qHTS Assay for Antagonists of Acetylcholine Muscarinic M1 Receptor: Kinetic Measurement of Intracellular Calcium Response (AID 943); further: nearly all actives have a fitted effect of over 75% in size; further: potency means the concentration at half of the fitted maximal effect;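 on activity change, negative = inhibition: Fluo-4 calcium signal as peak divided by basal fluorescence over 4 min; series mostly up to about 35 µM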
# How it was run: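 CHO cells stably expressing rat M1 were loaded with no-wash Fluo-4 dye for 1 h at 37C, pre-incubated 10 min with compound, then challenged with EC80 carbachol (100 nM final); kinetic calcium read 4 min, peak/basal ratio.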
# [18] = biological target: Cytochrome P450 3A4 (Homo sapiens) (UniProt P08684); assay: qHTS Assay for Activators of Cytochrome P450 3A4 (AID 885); further: nearly all actives have a fitted effect of over 65% in size
# How it was run: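 Signal was normalized against complete inhibition by 57 uM ketoconazole. The reaction used 20nM CYP3A4 with 25uM Luciferin-PPXE, 10-min compound preincubation and a 60-min NADPH-supported step at RT.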
# [19] = qHTS Assay for Identification of Small Molecule Antagonists for NFkB Signaling Pathway (AID 895; active means well fitted inhibition curve with a large enough effect in the signal ratio, with a control signal flat, not every such curve was filed as active; the % refers to the signal ratio)
# How it was run: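 ME-180 NFkB-bla cells (beta-lactamase under NFkB response element), plated overnight, treated with compound then 10 pM TNF alpha (about EC50) for 5 hrs at 37 C. LiveBLAzer FRET read at 460/530 nm emission, 405 nm excitation.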
# Chain of Cytochrome P450 3A4 (Homo sapiens) (P08684 whole entry, looked up): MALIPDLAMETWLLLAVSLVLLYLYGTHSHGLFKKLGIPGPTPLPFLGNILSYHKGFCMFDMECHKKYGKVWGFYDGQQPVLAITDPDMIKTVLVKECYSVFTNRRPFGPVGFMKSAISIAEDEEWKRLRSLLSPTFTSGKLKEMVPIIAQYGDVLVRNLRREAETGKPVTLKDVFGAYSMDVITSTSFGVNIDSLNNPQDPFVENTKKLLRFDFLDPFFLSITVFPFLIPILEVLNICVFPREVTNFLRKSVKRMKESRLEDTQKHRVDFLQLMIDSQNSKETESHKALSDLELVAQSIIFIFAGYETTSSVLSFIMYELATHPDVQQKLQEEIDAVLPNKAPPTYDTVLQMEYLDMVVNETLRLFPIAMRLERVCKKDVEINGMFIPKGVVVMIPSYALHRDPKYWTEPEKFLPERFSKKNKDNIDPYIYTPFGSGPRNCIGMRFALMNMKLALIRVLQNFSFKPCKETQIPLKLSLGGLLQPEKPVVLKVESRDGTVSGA
# Chain of Cytochrome P450 2C9 (Homo sapiens) (P11712 whole entry, looked up): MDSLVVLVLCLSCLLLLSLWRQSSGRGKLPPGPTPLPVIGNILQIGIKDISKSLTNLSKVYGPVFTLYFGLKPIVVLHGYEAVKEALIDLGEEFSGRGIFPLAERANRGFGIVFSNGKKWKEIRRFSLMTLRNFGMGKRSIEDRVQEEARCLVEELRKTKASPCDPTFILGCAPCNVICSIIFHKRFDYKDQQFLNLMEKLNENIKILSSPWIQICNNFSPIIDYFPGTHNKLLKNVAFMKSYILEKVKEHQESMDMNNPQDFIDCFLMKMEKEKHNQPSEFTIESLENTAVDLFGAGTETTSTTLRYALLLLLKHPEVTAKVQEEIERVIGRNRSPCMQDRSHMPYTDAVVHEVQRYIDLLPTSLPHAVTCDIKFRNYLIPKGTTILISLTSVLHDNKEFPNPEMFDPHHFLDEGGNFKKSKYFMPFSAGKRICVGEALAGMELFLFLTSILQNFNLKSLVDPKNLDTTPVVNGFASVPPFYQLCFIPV
# Chain of Cytochrome P450 2D6 (Homo sapiens) (P10635 whole entry, looked up): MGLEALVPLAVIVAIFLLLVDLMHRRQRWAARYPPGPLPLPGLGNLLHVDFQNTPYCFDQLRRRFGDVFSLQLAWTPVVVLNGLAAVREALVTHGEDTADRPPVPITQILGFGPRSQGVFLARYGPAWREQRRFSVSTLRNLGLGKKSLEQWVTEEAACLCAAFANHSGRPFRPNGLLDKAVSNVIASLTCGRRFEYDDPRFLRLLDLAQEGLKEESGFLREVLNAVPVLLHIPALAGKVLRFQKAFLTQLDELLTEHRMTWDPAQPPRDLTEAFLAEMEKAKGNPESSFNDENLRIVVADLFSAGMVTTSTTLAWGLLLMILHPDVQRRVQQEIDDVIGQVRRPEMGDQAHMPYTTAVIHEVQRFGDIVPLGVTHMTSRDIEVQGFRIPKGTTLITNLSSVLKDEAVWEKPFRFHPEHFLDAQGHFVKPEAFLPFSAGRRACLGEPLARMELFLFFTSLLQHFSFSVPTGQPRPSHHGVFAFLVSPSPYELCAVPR
# Chain of Pyruvate kinase (Leishmania mexicana) (Q27686 2-499 E452W): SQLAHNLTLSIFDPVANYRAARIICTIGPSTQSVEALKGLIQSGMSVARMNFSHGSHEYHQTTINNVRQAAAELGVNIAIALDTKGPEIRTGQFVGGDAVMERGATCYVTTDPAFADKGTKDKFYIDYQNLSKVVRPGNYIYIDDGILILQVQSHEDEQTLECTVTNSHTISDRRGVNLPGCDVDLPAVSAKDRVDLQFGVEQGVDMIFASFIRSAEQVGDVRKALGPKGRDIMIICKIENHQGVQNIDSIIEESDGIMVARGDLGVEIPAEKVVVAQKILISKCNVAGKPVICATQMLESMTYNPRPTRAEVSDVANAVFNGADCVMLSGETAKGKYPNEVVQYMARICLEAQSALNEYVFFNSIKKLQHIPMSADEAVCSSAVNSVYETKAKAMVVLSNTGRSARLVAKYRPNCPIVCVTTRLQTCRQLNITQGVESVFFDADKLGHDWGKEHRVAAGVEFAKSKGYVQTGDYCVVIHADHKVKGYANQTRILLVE
# Chain of Guanine nucleotide-binding protein G(i) subunit alpha-1 (Homo sapiens) (P63096 whole entry, looked up): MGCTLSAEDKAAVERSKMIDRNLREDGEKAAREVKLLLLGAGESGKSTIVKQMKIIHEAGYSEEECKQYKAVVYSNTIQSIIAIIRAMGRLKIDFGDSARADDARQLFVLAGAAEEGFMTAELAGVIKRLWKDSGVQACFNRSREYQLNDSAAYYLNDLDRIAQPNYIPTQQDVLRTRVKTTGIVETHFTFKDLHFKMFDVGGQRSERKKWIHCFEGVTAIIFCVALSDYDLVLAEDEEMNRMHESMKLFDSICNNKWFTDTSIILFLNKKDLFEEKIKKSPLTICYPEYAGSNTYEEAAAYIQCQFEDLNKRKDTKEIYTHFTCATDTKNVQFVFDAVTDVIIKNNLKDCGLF
# Chain of Cytochrome P450 2C19 (Homo sapiens) (P33261 whole entry, looked up): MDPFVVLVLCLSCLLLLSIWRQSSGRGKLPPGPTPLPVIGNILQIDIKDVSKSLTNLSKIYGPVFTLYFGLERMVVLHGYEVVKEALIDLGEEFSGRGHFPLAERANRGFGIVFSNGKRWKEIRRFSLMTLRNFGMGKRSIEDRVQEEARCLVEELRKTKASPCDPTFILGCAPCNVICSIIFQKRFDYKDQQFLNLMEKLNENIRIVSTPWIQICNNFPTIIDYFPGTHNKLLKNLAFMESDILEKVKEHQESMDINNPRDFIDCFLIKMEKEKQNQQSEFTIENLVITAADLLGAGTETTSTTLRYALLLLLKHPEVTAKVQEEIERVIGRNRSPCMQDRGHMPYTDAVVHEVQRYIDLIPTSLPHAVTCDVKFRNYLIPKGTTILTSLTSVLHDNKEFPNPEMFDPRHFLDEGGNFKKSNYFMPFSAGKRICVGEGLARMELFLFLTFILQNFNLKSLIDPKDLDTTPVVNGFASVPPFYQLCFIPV
# Chain of Muscarinic acetylcholine receptor M1 (Rattus norvegicus) (P08482 whole entry, looked up): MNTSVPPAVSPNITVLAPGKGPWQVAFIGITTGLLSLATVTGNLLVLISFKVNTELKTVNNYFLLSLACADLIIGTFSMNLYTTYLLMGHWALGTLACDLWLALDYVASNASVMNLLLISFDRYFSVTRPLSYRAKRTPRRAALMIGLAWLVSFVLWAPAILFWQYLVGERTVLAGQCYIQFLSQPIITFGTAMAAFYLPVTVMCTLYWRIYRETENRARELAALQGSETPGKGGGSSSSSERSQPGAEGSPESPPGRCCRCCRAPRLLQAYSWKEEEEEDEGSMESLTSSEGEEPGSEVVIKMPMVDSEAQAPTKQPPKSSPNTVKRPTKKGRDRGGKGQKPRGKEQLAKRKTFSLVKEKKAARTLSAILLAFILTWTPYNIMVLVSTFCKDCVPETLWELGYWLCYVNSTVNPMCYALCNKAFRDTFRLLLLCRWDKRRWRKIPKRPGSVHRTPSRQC
structure (smiles),measurement,setting,value
COc1ccccc1O,outcome,[1],inactive
same,outcome,[2],inactive
same,outcome,[3],inactive
same,outcome,[4],inactive
same,outcome,[5],inactive
same,Potency,[6],inactive
same,outcome,[7],inactive
O=C1c2c(O)cccc2Cc2cccc(O)c21,outcome,[1],inactive
same,outcome,[2],inactive
same,outcome,[3],inactive
same,outcome,[4],inactive
same,outcome,[5],inactive
same,outcome,[8],inactive
same,outcome,[7],inactive
c1ccc(CN(CC2=NCCN2)c2ccccc2)cc1,Potency,[6],inactive
same,Potency,[9],2.51 µM (active)
same,outcome,[8],inactive
same,Potency,[10],inactive
O=C1NS(=O)(=O)c2ccccc21,Potency,[6],inactive
same,outcome,[8],inactive
O=c1cc(CO)occ1O,Potency,[11],inactive
same,Potency,[6],inactive
same,Potency,[12],inactive
Cc1cc2c(cc1S(N)(=O)=O)S(=O)(=O)CCC2,Potency,[11],inactive
OCCN1CCN(CCCN2c3ccccc3Sc3ccc(Cl)cc32)CC1,outcome,[13],inactive
same,outcome,[8],inactive
same,Potency,[14],15.8 µM (active)
same,Potency,[10],inactive
same,outcome,[15],inactive
c1ccc2c(CC3=NCCN3)cccc2c1,Potency,[6],inactive
same,Potency,[9],7.94 µM (active)
same,outcome,[8],inactive
CCCn1cnc2c1c(=O)n(CCCCC(C)=O)c(=O)n2C,outcome,[13],inactive
same,outcome,[16],inactive
same,Potency,[17],inactive
same,outcome,[15],inactive
CC(CN1c2ccccc2Sc2ccccc21)N(C)C (stereo unspecified),Potency,[6],inactive
same,outcome,[8],inactive
NS(=O)(=O)c1cc2c(cc1Cl)NC(CSCc1ccccc1)=NS2(=O)=O,Potency,[6],25.1 µM (active)
same,outcome,[18],inactive
same,outcome,[8],inactive
same,Potency,[10],inactive
N=c1c[n+](N2CCOCC2)[n-]o1,outcome,[13],inactive
same,Potency,[19],inactive
same,outcome,[16],inactive
same,outcome,[15],inactive
CN(C)CCCN1c2ccccc2Sc2ccc(Cl)cc21,outcome,[13],inactive
same,outcome,[8],inactive
same,Potency,[14],12.6 µM (active)
same,outcome,[15],inactive
COc1ccc(Cl)cc1C(=O)NCCc1ccc(S(=O)(=O)NC(=O)NC2CCCCC2)cc1,outcome,[13],inactive
same,outcome,[8],inactive
same,outcome,[16],inactive
same,Potency,[10],inactive
same,outcome,[15],inactive
CC(COc1ccccc1)NC(C)C(O)c1ccc(O)cc1 (stereo unspecified),Potency,[6],inactive
same,outcome,[8],inactive
Cc1cc(N)c2ccccc2[n+]1CCCCCCCCCC[n+]1c(C)cc(N)c2ccccc21,outcome,[13],inactive
same,outcome,[18],inactive
same,outcome,[8],inactive
same,Potency,[17],1.78 µM (active)
same,outcome,[15],inactive
NCC(=O)CCC(=O)O,Potency,[6],inactive
same,outcome,[8],inactive
CCN(CC)CCOC(=O)C1(C2CCCCC2)CCCCC1,outcome,[13],inactive
same,outcome,[18],inactive
same,outcome,[8],inactive
same,outcome,[15],inactive
Cc1c(Cl)cccc1Nc1ccccc1C(=O)O,Potency,[11],3.16 µM (active)
same,Potency,[6],inactive
same,outcome,[8],inactive
CCCCCCCCCCCCCCCCCCOCC(O)CO (stereo unspecified),Potency,[6],inactive
same,outcome,[8],inactive
CN(C)CCN(Cc1ccccc1)c1ccccn1,Potency,[6],inactive
same,outcome,[8],inactive
Cc1cccc(Nc2cc(Cl)nc(SCC(=O)O)n2)c1C,"activity change, negative = inhibition",[11],-10.9% [at 11.4 µM]
same,Potency,[9],3.16 µM (active)
same,"activity change, negative = inhibition",[9],13.3% [at 11.4 µM]
same,"activity, negative = inhibition",[12],16.3% [at 11.4 µM]
same,outcome,[8],inactive
same,Potency,[10],inactive
